RBX1-CUL1 inh – blocks human RBX1-Cullin-1 di-ubiquitin formation; P62877+Q13616; in vitro K48 di-Ub FRET, acceptor:donor ratio, 45 min; inhibition, % at 10 µM; 140,000 compounds, 0.6% hits; AID 1347404; in the data active = inhibition above about 25%
Target sequence (P62877 whole entry, looked up): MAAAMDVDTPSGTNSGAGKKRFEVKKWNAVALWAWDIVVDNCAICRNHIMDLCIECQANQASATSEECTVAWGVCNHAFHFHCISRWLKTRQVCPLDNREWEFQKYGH
Target sequence (Q13616 whole entry, looked up): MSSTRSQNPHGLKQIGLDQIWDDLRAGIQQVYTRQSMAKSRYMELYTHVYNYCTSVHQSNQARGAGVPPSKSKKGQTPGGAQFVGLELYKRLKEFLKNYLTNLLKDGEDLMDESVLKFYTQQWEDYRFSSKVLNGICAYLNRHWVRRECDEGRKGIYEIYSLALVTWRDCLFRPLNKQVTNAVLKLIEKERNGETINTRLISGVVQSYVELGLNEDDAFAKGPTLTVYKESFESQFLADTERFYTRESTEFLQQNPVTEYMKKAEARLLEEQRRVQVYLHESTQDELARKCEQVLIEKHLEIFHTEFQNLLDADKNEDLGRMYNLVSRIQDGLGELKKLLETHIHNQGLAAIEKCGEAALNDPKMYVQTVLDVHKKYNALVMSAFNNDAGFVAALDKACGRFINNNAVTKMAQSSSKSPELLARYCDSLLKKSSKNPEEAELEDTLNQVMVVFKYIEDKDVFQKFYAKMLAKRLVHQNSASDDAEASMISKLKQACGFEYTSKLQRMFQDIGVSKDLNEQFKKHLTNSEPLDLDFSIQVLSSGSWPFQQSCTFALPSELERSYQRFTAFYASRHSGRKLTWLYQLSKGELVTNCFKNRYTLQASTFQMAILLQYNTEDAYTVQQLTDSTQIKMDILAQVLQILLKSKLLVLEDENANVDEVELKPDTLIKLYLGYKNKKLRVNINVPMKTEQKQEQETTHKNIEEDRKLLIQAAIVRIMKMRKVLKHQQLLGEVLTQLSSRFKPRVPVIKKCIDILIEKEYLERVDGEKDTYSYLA
Numbers without * were called inactive. The entries come from a sample that favours hits as a whole.

SMILES | RBX1-CUL1 inh
Cc1ccc(/C=C2\SC(=Nc3ccc(C)c(C)c3)NC2=O)o1 | -5
COc1ccc(Cl)cc1NC(=O)c1c(NCc2ccc(C)o2)sc2c1CCC(C)C2 (stereo not drawn) | -3
Cc1cccc(/C=C2/SC(=O)N(Cc3ccccc3C#N)C2=O)n1 | -1
COc1ccc(-c2nc(-c3ccccc3)c(-c3ccc(C(=O)c4ccccc4)cc3)[nH]2)cc1 | 3
O=C1NN(c2ccccc2)C(=O)/C1=C/c1ccc2c(c1)OCO2 | 7
COc1ccccc1-c1nnc2sc(/C=C/c3ccco3)nn12 | 20
CC(C)C(=O)Nc1cc(C(=O)NC2CCCCC2)ccc1Cl | 4
COc1cc2c(c(OC)c1)C(=O)C2 | 3
Cc1cccc(NC(=O)c2sc3nc(-c4cc5ccc(O)cc5oc4=O)[nH]c(=O)c3c2C)c1 | 63*
Cc1cc(C)n(Cc2nc(-c3c(C)ncc4c3CCN(CC3CC3)C4)no2)n1 | 37*
O=C(C(C(F)(F)F)C(F)(F)F)N1CCN(Cc2ccccc2)CC1 | 53*
Cc1ccccc1-n1c(SC(C)C)nc2sc3c(c2c1=O)CCCC3 | -10
N#CC(C#N)=C/C=C(/Cl)c1ccccc1 | 11
CC1=NN(c2ccccc2)C(=O)C1C(=O)c1ccc(Cl)cc1 (stereo not drawn) | -11
N#Cc1c(NC(=O)CCCOc2ccc(Cl)cc2Cl)sc2c1CCCCCC2 | 6
Nc1c(C(=O)c2ccccc2)sc2nc(-c3ccccc3)ccc12 | -3
CCOc1cc(/C=C2\C(=O)NN(c3ccccc3)C2=O)cc(Br)c1OCc1ccccc1C | 30*
COC(=O)NNc1ccnc2cc(Cl)ccc12 | 1
CCOc1cc(C(c2c(C)[nH][nH]c2=O)c2c(C)[nH][nH]c2=O)ccc1OCc1cccc2ccccc12 | 45*
O=C1CC(O)(C(F)(F)F)Oc2c1ccc1ccccc21 (stereo not drawn) | -1
N#Cc1nc(N2CCOCC2)nc(N2CCOCC2)n1 | 1
O=S(=O)(Cc1ccccc1F)NCCC1=CCCCC1 | 16
Cc1cccc(N2NC(=O)/C(=C/c3ccccc3)C2=O)c1 | -9
O=C(O)c1cc(Nc2c([N+](=O)[O-])cc3c4c(cccc24)C(=O)OC3=O)ccc1O | 27*
O=C1NN(c2ccc(I)cc2)C(=O)/C1=C\c1ccc(O)c(O)c1 | 106*
SMILES | RBX1-CUL1 inh
CCN1C(=O)/C(=C/c2ccc(F)cc2)N(C)C1=S | 5
Cc1cc(/C=C2\C(=O)Nc3ccccc32)ccc1N1CCCC1 | 2
CS(=O)(=O)C#Cc1ccccc1 | 52*
COc1cc(C(=O)Nc2ccc(C)c(Cl)c2)cc(OC)c1OC | 4
Cc1nn(C)cc1/C=C1\SC(=S)NC1=O | -2
CC1=NN(c2ccccc2)C(=O)/C1=C/c1cc(C)n(-c2cccc(C(F)(F)F)c2)c1C | 3
CCOC(=O)c1ccc(-c2ccc(/C=C3\C(=O)NN(c4ccc(Br)c5ccccc45)C3=O)o2)cc1 | 9
C#CCOc1ccc(/C=C2\C(=O)N(c3cccc(F)c3)N=C2C)cc1OC | 31*
CC(=O)Nc1nc(Cl)cn(-c2ccc(C)cc2)c1=O | 6
O=C1NN(c2ccc(Cl)c(Cl)c2)C(=O)/C1=C\c1ccc(-c2ccc(Br)cc2C(=O)O)o1 | 71*
COCCn1c(CN2CCCC(CO)C2)cnc1S(=O)(=O)C1CCCCCC1 (stereo not drawn) | 9
CCOC(=O)c1[nH]c(C)c(C(=O)N2CCC(c3cc(=O)[nH]cn3)CC2)c1C | -2
O=C1C(=O)N(CNc2ccccc2Cl)c2ccccc21 | -9
Cc1cccc(C)c1C(=O)c1ccc(O)cc1O | 3
O=C1NN(c2ccc(Br)cc2)C(=O)/C1=C\C=C\c1ccco1 | 4
O=C1N=C(Cc2ccc(-c3ccc(Cl)c(Cl)c3)o2)C(=O)N1Cc1ccccc1 | -8
Cc1ccc(C=Nc2ccc(C3(c4ccc(N=Cc5ccc(C)s5)cc4)c4ccccc4-c4ccccc43)cc2)s1 | -3
COCC(=O)Nc1ccccc1C(=O)O | 0
CCOC(=O)c1ccc(N=C2CC(c3ccc(O)c(OCC)c3)N(c3ccc(C(=O)OCC)cc3)C2=O)cc1 (stereo not drawn) | -3
Cc1ncc(CN2CCCC(CCc3ccc(F)cc3F)C2)[nH]1 (stereo not drawn) | -2
Cc1cccc(/C=C2/C(=N)N3N=C(c4ccccc4Cl)SC3=NC2=O)c1 | 5
O=C(CSc1nnc(COc2ccc(Cl)cc2)o1)Nc1ccc([N+](=O)[O-])cc1 | -1
Clc1ccc(-c2cnc3ccccc3n2)cc1 | 0
O=C1C(=Cc2ccc(N3CCCCCC3)o2)C(=O)c2ccccc21 | 4
N=C1/C(=C/c2cccc(OC(=O)c3ccc(F)cc3)c2)C(=O)N=C2SC(c3cccs3)=NN12 | 28*
SMILES | RBX1-CUL1 inh
COCCS(=O)(=O)c1ncc(CN2CCOCC2)n1CC1CCCCC1 | 9
O=C1OC2(CCCCC2)OC(=O)C1=Cc1cn(Cc2ccccc2Cl)c2ccccc12 | -11
O=C(NCCSc1ccccn1)c1cc(F)c(F)cc1Cl | -6
O=C(O)c1ccc(/C=c2/sc3n(c2=O)C(c2cccs2)C2=C(N=3)c3ccccc3CC2)cc1 (stereo not drawn) | 56*
CCc1nnc(NC(=O)CSc2nnc(CNc3ccc(F)cc3)n2-c2ccc(OC)cc2)s1 | -3
COc1ccc(OC)c(NC(=O)c2c(NCc3ccc(OC)c(OC)c3)sc3c2CCC3)c1 | 3
Cc1cccc2sc(-n3ncc(C#N)c3N)nc12 | 3
Cc1ccc(NC(=O)CN2C(=O)S/C(=C\c3ccc(N4CCOCC4)cc3C)C2=O)c(C)c1 | -7
N#CC1C(=N)Oc2cc(Nc3ccccc3)ccc2C1c1ccccc1 (stereo not drawn) | 9
Cc1ccccc1NC(=O)C1C2c3ccccc3OC1(C)N=c1s/c(=C/c3cnn(C)c3C)c(=O)n12 (stereo not drawn) | -4
O=C1C=C(N2CCCCC2)c2ccccc2C1=O | 80*
CCC(Nc1nncc(-c2ccccc2)n1)c1nc2ccc(C)cc2[nH]1 (stereo not drawn) | 7
O=C1Oc2ccccc2C(=O)C1C(c1ccc(F)cc1)C1C(=O)Oc2ccccc2C1=O (stereo not drawn) | 0
O=[N+]([O-])c1ccccc1C=Nc1ccccc1Cl | -4
COc1cc(/C=C2\C(=O)NN(c3ccccc3)C2=O)cc(Cl)c1OCc1ccc(C)cc1 | 39*
CCc1ccc(C(=O)CC=Nc2cccc(C)c2)cc1 | 7
